Reference: PubChem BioAssay AID1220 (Sanford-Burnham Center for Chemical Genomics, 2008)
Screen size: about 190,000 compounds; about 1,300 (0.68%) were called active. Cut-off read from the data, not from the text of the source: active = inhibition above about 50%; inactive = the rest. The sample as a whole holds a higher share of actives than the screen did.

The compounds below were run against Mannose-6-phosphate isomerase (Homo sapiens) (UniProt P34949) (assay: MPI inhibition at elevated mannose 6-phosphate – biochemical, fluorescence intensity, high mannose 6-phosphate, primary screen (AID 1220)). Settings: recombinant PMI enzyme, coupled fluorescence intensity; at 20 µM; stronger effect = higher value.
Mannose-6-phosphate isomerase (Homo sapiens), sequence (P34949 whole entry, looked up): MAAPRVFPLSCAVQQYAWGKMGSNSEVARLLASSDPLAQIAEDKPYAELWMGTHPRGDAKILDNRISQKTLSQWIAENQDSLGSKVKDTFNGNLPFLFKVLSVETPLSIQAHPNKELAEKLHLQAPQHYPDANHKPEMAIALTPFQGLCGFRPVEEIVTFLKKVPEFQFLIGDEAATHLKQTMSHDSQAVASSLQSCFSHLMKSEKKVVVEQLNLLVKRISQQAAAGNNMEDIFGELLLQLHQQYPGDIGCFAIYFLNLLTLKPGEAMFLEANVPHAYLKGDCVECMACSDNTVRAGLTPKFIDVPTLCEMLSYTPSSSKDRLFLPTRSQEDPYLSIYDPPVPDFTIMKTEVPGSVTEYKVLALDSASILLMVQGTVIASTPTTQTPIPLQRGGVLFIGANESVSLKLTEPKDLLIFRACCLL

SMILES	inhibition
CN1C(=O)NC(c2ccccc2)C2=C1CN(c1ccc3ccccc3c1)C2=O (stereo not drawn)	9.4% (inactive)
O=C(N/N=C/c1cccc([N+](=O)[O-])c1)c1ccc(COc2ccccc2-c2ccccc2)cc1	0.3% (inactive)
COc1ccccc1NC(=O)NS(=O)(=O)c1ccc(C)cc1	1.2% (inactive)
COc1ccc(OC)c(-c2nc3cc4ccccc4cc3nc2-c2ccccc2)c1	10.1% (inactive)
O=C(c1cccc(Br)c1)N1CCN(S(=O)(=O)N2CCOCC2)CC1	-0.4% (inactive)
COc1ccc(CCNC(=O)CN2C(=O)NC(C)(c3ccc([N+](=O)[O-])cc3)C2=O)cc1 (stereo not drawn)	-0.6% (inactive)
Oc1ccc2ccccc2c1/C=N/n1cnnc1	40.6% (inactive)
O=C(ONc1ccc(N=NC(=O)c2ccccc2O)cc1)c1ccccc1	22.9% (inactive)
Nc1nc(SCC(=O)NCc2ccccc2)[nH]c(=O)c1NC(=O)c1ccccc1F	9.7% (inactive)
CCSc1nnc(NC(=O)C2CC(=O)N(Cc3ccc(C)cc3)C2)s1 (stereo not drawn)	-13.3% (inactive)
CCCCN(C)C1=CC2=CC(=C(C#N)C#N)CCC2CC1 (stereo not drawn)	51.1% (active)
Cc1ccc(S(=O)(=O)N2CCC(=O)N(CCOCc3cccc(F)c3)CC2)cc1	6.5% (inactive)
O=C(O)CCCCCNS(=O)(=O)c1cccc2c1C(=O)c1ccccc1C2=O	31.4% (inactive)
COc1ccc(NC(=S)Nc2ccc3nc(C)c(C)nc3c2)cc1	54.2% (active)
O=c1cc(O)c2sc(Nc3ccc(F)c(Cl)c3)nc2[nH]1	57.5% (active)
O=C(NCc1ccco1)c1ccc(CN2CCOCC2)cc1	-9.5% (inactive)
O=C(c1ccc(S(=O)(=O)c2ccccc2)cc1)N1CCc2ccccc2C1	60.2% (active)
Cc1onc(-c2c(F)cccc2Cl)c1C(=O)NCCO	-4% (inactive)
Cc1cc(=O)n(CCCO)c(O)c1C#N	37.6% (inactive)
COc1ccc(NCc2ccc(OC)c(OC)c2)cc1	60.3% (active)
COc1ccc(N2CCN(C(=O)c3ccc(SC)cc3OC)CC2)cc1	21.7% (inactive)
COc1cccc(C=NCC(C)N=Cc2cccc(OC)c2O)c1O (stereo not drawn)	52.3% (active)
COc1ccc(NC(=O)C(c2cc3c(cc2[N+](=O)[O-])OCO3)N(C)c2ccccc2)cc1 (stereo not drawn)	43.1% (inactive)
Cc1ccc(Oc2ccc(Cl)cc2N)cc1	-7.7% (inactive)
O=C(CCCN1C(=O)c2ccccc2C1=O)Nc1c2c(nc3c1CCC3)CCC2	-20.1% (inactive)

SMILES	inhibition
O=[N+]([O-])c1c(NCCO)cc(N2CCN(Cc3ccc4c(c3)OCO4)CC2)c2nonc12	49.1% (inactive)
O=c1[nH]ncc(N2CCCCC2)c1Cl	12.3% (inactive)
COc1ccc(O)c(C=Nc2cc(C)on2)c1	23.9% (inactive)
COc1ccccc1NC(=O)c1cnc2c(-c3ccccc3)c(C)nn2c1C	8.9% (inactive)
CCOC(=O)C(C)Oc1cccc2c(=O)n(CC(=O)Nc3ccc(OCC)cc3)ccc12 (stereo not drawn)	7.6% (inactive)
CCOC(=O)N1CCc2c(sc3c2C(=O)NC(c2ccccc2)N3)C1 (stereo not drawn)	60.6% (active)
CC(C)NC(=S)Nc1ccc2[nH]c(=O)[nH]c2c1	-22% (inactive)
O=C(O)Cc1ccc(NC(=O)c2cnccn2)cc1	-9.7% (inactive)
Nc1ccccc1N1CCOCC1	-0.3% (inactive)
Cn1c(/N=C/c2cc(Cl)ccc2O)nc2ccccc21	49.3% (inactive)
CN(c1ncc(C(F)(F)F)cc1Cl)N1C(=O)c2cccc([N+](=O)[O-])c2C1=O	6.1% (inactive)
COc1ccc(CN2CCN(Cc3ccc(C)cc3)C(CCO)C2)cc1OC (stereo not drawn)	-5.7% (inactive)
COc1cc(OC)c(C2CC(=O)N3CN(c4ccccc4C)CSC3=C2C#N)cc1OC (stereo not drawn)	-1.4% (inactive)
O=C(O)C1=C[C@H](c2ccc(Br)cc2)C[C@H](OCCCCO)O1	-7.2% (inactive)
CCOC(=O)C1=C(C)NC(=O)NC1c1ccc(N(CC)CC)cc1 (stereo not drawn)	25.8% (inactive)
O=c1c2ccccc2nc(-c2cccs2)n1-c1cccc2ccccc12	-3.7% (inactive)
Cc1cc(=O)oc(C)c1C(=O)OCC(=O)c1ccc2ccccc2c1	-11.8% (inactive)
CC(C)(C)c1ccc(S(=O)(=O)N2CCCC2C(=O)N2CCOCC2)cc1 (stereo not drawn)	3.5% (inactive)
Cc1ccc(/C=C(/C#N)C(=O)NC(=O)Oc2ccccc2)cc1	3.4% (inactive)
O=C1CC(=O)N(CCc2ccccc2)C(=O)N1CCc1ccccc1	7.8% (inactive)
NCC(O)(c1ccc(Cl)cc1)c1ccc(Cl)cc1	10.4% (inactive)
Cc1cccc(N2CCC(N3CCN(C4CCCCC4)C(CCO)C3)CC2)c1C (stereo not drawn)	22.8% (inactive)
Oc1ccc(NC(=S)Nc2ccc(O)cc2)cc1	66.7% (active)
O=C(NCC(=O)N1CCN(S(=O)(=O)c2cccs2)CC1)c1ccc(Cl)cc1	5.3% (inactive)
CCOC(=O)c1c(N)c(C#N)cn1-c1ccccc1	10% (inactive)

SMILES	inhibition
O=S(=O)(Nc1cccc2[nH]ncc12)c1cccs1	5.1% (inactive)
C/C(=C/C(=O)N1CCc2ccccc21)C(=O)O	2.1% (inactive)
CCOc1ccc(NC2CCN(C(C)=O)CC2)cc1	33.1% (inactive)
COc1cccc(/C=N\NC(=O)C2C(=O)NCC2c2ccccc2)c1O (stereo not drawn)	-17% (inactive)
Cc1ccc(C2C(C#N)=C(N)Oc3c2c(=O)n(C)c(=O)n3C)cc1 (stereo not drawn)	-24.8% (inactive)
CCOc1ccc(N=C(NN)c2ccc3ccccc3n2)cc1	-57.4% (inactive)
COc1ccc(NC(=S)Nc2cccc(Cl)c2Cl)cc1OC	40.9% (inactive)
NC(=O)C1=C[C@@H](c2ccc(Br)cc2)C[C@@H](OCCCCO)O1	66.1% (active)
CC(Oc1ccccc1F)C(=O)NNC(=O)c1cc2ccccc2o1 (stereo not drawn)	2.5% (inactive)
Cn1cc(S(=O)(=O)CC(=O)Nc2ccc3c(c2)OCCO3)c2ccccc21	50.9% (active)
Cc1ccc(NCN2C(=O)C3C4C=CC(C4)C3C2=O)cc1 (stereo not drawn)	16.9% (inactive)
COc1ccc(N=Cc2sc(O)c3ccccc23)cc1	8.8% (inactive)
O=C1C=C(Nc2ccc(Cl)cc2)CC(c2ccco2)C1 (stereo not drawn)	5.8% (inactive)
CCS(=O)(=O)c1c(S(=O)(=O)CC)c2ccccn2c1C(N)=O	-1% (inactive)
Cc1cc(C)c(S(=O)(=O)Nc2cc(SCC(=O)O)c(O)c3ccccc23)cc1C	21.6% (inactive)
O=C(NCc1ccccc1)C1=C[C@@H](c2ccc(Br)cc2)C[C@@H](OCc2ccc(CO)cc2)O1	55.2% (active)
O=C(O)CSCC(=O)Nc1ccc(Cl)cc1C(F)(F)F	-0.6% (inactive)
Cc1ccc2nsnc2c1S(=O)(=O)Nc1cccc2nsnc12	50.1% (active)
O=C(/C=C/c1ccccc1)NC1CCS(=O)(=O)C1 (stereo not drawn)	-10.3% (inactive)
Cc1cc(NC(=O)c2ccccc2)n(-c2nc3ccccc3[nH]2)n1	59.2% (active)
CN1C(=O)/C(=C/C=C2\SCCN2C)SC1=S	29.3% (inactive)
N#CC1=C2SCN(c3ccccc3)CN2C(=O)CC1c1ccccc1Cl (stereo not drawn)	-41% (inactive)
O=C1OC(Nc2ncccn2)c2ccccc21 (stereo not drawn)	5.1% (inactive)
O=[N+]([O-])c1ccc(O)c(C=Nc2ccc3oc(Cc4ccc(Cl)cc4)nc3c2)c1	61.1% (active)
Nc1ccc(N2CCCCC2)cc1N1CCCCC1	46.4% (inactive)

SMILES	inhibition
Nc1ccc2[nH]ncc2c1	48.1% (inactive)
O=C(OCc1cccnc1)C1=Cc2ccccc2OC1	-1.4% (inactive)
O=[N+]([O-])c1cc(-c2ccc(C(=S)N3CCOCC3)o2)ccc1Cl	61% (active)
CCN=c1scc(C)n1/N=C/c1cc(Br)c(O)c(Br)c1	-6.2% (inactive)
CN(Cc1nccn1C)C(=O)CC1C(=O)NCCN1CC(c1ccccc1)c1ccccc1 (stereo not drawn)	25.1% (inactive)
COc1ccc(OC)c(NC(=O)NC2(C(F)(F)F)Oc3ccccc3O2)c1	58% (active)
O=C(C1=C[C@H](c2ccc(C(F)(F)F)cc2)C[C@H](OCCCCO)O1)N1CCOCC1	-0.7% (inactive)
COc1cc(CN2CCN(Cc3ccc(C)cc3)C(CCO)C2)ccc1O (stereo not drawn)	14.3% (inactive)
Cc1ccc(-c2nnn(CC(=O)N(CC3CCCO3)C(C(=O)NCC3CCCO3)c3ccc(F)cc3)n2)o1 (stereo not drawn)	2.7% (inactive)
COc1ccc(CCN2C(=O)C3C4C=CC(C4)C3C2=O)cc1OC (stereo not drawn)	14% (inactive)
CCCc1[nH]n(-c2nc3ccccc3s2)c(=O)c1C=NCC(C)C	0.7% (inactive)
CCOC(=O)Cc1csc(NC(=O)c2csc3c2CCCC3)n1	2% (inactive)
O=C(O)CSc1nnc(-c2ccncc2)n1CCc1ccccc1	-5.1% (inactive)
CCCC(=O)Nc1nc2ccc(OC)cc2s1	7.2% (inactive)
Cc1ccc2ccc(C(Nc3ccccn3)c3ccccc3)c(O)c2n1 (stereo not drawn)	11.4% (inactive)
C=CCN1C(=O)c2cccc3c(Br)ccc(c23)C1=O	4.2% (inactive)
Nn1cnnc1SCC(=O)Nc1ccc2c(c1)OCCO2	9.6% (inactive)
O=C(CCS(=O)(=O)Cc1ccc(Cl)cc1)NCCCN1CCOCC1	4.1% (inactive)
CCCCOC(=O)c1ccc(NC(=S)NC(=O)c2c(Cl)cnn2CC)cc1	17.1% (inactive)
Oc1c(C(Nc2nccs2)c2ccc(C(F)(F)F)cc2)ccc2cccnc12 (stereo not drawn)	24.5% (inactive)
Cc1cc(C)c2cc(CNC3CCCC3)c(Cl)nc2c1	3.4% (inactive)
Cc1oc(C)c2c(=O)ccc3c(c12)OC(N)=C(C#N)C3c1ccccc1 (stereo not drawn)	2.8% (inactive)
O=C(CNc1ccccc1)N/N=C/c1ccc([N+](=O)[O-])o1	8% (inactive)
